Percent Effect data for 8 molecules are collected here from ChEMBL document CHEMBL3988442, “University of Dundee, Small-Polar-MMV Screening Library” (2021).

Molecules are shown by their SMILES. For some of these results: Results with a measured potency or affinity are listed apart.

What all share (parameters): scale not given: direction of the effect not stated beside the values
In test [1] the target is Protein translocase subunit SecA (Escherichia coli (strain K12)) (UniProt P10408). The test is described as follows: Assay to Identify E. coli SecA ATPase Inhibitors. The format is functional. The following applies: 30 µM.
Chain of Protein translocase subunit SecA (Escherichia coli (strain K12)) (P10408 whole entry): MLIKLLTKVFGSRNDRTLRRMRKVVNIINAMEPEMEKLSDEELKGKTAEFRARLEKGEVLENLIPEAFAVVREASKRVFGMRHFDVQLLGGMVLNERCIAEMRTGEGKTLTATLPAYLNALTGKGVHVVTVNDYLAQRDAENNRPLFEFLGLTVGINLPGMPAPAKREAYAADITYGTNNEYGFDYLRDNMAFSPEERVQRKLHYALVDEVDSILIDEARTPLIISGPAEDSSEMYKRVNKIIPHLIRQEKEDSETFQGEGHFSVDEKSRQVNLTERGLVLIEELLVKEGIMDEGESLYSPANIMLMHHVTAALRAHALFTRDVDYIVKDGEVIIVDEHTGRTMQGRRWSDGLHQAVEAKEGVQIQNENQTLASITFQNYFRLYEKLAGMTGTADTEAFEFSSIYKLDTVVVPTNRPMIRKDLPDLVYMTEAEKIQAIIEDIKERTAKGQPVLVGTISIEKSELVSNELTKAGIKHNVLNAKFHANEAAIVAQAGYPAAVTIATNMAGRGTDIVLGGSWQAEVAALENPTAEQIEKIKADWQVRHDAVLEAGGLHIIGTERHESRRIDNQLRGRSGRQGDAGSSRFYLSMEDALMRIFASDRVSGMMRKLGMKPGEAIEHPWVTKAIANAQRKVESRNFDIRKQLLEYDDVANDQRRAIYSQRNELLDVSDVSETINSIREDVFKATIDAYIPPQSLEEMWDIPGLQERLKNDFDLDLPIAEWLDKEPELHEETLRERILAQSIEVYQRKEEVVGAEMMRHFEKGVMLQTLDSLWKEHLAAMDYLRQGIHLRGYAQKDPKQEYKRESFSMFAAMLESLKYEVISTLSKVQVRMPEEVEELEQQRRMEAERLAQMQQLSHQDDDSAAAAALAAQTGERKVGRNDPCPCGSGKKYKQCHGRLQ
The target of test [2] is T1, Ubiquitin-activating enzyme e1, putative (Leishmania donovani (strain BPK282A1)) (UniProt E9BSI1).
T1 sequence (whole entry): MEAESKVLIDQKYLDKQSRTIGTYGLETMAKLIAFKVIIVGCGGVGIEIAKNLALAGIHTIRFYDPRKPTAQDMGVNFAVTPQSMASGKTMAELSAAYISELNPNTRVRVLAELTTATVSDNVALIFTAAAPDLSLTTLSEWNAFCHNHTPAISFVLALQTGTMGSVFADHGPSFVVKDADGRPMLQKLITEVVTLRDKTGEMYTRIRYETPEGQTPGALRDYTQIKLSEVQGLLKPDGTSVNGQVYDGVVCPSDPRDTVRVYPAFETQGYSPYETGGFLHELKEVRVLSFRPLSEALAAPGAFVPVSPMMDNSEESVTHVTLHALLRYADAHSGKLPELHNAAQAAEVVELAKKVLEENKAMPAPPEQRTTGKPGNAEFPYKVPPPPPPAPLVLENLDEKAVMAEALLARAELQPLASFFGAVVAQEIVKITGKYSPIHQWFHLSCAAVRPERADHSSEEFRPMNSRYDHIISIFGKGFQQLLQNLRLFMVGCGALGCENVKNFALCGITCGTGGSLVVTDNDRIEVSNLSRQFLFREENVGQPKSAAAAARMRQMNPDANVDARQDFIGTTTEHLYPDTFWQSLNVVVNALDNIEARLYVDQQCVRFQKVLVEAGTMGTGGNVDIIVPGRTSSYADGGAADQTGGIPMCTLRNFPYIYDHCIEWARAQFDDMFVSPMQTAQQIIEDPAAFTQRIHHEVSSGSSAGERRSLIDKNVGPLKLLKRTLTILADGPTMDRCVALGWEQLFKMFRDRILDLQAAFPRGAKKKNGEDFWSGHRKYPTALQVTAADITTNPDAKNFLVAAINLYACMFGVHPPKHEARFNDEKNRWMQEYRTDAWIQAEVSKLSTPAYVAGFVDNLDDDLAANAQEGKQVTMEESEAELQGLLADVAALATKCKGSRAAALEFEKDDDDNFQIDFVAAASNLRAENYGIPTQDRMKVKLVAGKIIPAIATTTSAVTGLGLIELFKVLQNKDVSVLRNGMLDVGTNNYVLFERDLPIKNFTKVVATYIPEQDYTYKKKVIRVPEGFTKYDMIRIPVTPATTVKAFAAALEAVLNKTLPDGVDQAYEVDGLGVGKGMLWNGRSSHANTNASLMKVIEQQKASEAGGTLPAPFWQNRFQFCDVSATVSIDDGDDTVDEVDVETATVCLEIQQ
Briefly: Leishmania donovani Ubiquitin Activating Enzyme (LdE1). The format is functional. To be noted: 30 µM.

Test [3] has as its target AMP-activated protein kinase, AMPK (Homo sapiens) (UniProt P54646+O43741+P54619+Q9UGJ0+Q9Y478+Q13131+Q9UGI9). Briefly: AMP-dependent Kinase enzyme assay. An in vitro enzyme assay that detects ADP turnover that is directly proportional to AMPK activity. This uses naive AMPK that is activated during the assay with MK-8722. The format is functional. The following applies: 30 µM.

For test [4], the target named is Sialic acid-binding Ig-like lectin 9 (Homo sapiens) (UniProt Q9Y336). Briefly: Hs-Siglec9 ALPHAscreen SOP 20170721. The following applies: 10 µM.
Chain of Sialic acid-binding Ig-like lectin 9 (Homo sapiens) (Q9Y336 whole entry): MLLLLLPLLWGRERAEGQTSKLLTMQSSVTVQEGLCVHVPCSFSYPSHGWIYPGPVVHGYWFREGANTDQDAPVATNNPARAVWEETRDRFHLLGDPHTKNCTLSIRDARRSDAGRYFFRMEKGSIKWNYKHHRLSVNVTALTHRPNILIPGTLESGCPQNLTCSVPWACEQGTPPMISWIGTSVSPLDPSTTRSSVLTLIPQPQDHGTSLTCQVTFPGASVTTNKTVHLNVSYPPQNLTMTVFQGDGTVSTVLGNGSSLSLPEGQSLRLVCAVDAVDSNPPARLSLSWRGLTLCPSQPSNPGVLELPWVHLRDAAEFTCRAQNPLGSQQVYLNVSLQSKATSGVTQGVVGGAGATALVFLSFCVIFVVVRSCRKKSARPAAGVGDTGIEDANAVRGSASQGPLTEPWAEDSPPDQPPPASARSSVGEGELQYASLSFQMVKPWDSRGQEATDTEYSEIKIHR
In test [5] the test system is Trypanosoma cruzi. The test is described as follows: Trypanosoma cruzi phosphomannomutase and mannose-1-phosphate guanylyltransferase assay. The format is functional. The following applies: 10 µM.
The target of test [6] is T2, Arginase-2, mitochondrial (Homo sapiens) (UniProt P78540).
T2 sequence (whole entry): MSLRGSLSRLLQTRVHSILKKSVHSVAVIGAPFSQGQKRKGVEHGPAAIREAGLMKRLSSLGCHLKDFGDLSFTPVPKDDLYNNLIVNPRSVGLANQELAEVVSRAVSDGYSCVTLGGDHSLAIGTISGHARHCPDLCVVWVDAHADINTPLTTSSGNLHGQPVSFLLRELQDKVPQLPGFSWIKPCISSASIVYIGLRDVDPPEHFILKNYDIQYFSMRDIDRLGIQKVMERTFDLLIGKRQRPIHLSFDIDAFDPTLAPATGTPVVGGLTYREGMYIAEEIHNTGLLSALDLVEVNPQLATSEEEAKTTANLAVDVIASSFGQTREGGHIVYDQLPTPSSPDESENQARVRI
The test is described as follows: in vitro enzyme assay to detect the production of urea directly proportional to the activity of Arginase II. Note: in the data most compounds retested in dose-response had high values. The format is functional. The following applies: 33.3 µM.

Test [7] has as its target T3, Proteasome subunit beta (Trypanosoma cruzi) (UniProt O96673).
T3 sequence (whole entry): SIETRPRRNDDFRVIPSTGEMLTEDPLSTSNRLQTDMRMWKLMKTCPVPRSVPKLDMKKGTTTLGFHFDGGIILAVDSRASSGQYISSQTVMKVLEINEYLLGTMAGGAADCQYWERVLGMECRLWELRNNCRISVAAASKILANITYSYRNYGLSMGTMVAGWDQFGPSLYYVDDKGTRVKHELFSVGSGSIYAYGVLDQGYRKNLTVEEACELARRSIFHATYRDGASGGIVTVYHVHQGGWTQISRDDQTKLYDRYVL
The test is described as follows: Trypanosoma cruzi proteasome chymotrypsin-like activity (TcProtChymo) assay. Note: in the data most compounds retested in dose-response had high values. To be noted: 9.37 µM. The format is functional.

The species named for test [8] is Homo sapiens. Briefly: To identify inhibition of the IFN signalling (Jak-Stat) pathway via expression of an eGFP reporter gene under the control of an IFN-stimulated response element (ISRE) containing MxA promoter. The format is functional. To be noted: 30 µM. (In general: In a reporter assay the amount or activity of a reporter protein is the signal.)
Test [9] deals with T4, Tyrosyl-tRNA synthetase, putative (Trypanosoma cruzi (strain CL Brener)) (UniProt Q4DSP6).
T4 sequence (whole entry): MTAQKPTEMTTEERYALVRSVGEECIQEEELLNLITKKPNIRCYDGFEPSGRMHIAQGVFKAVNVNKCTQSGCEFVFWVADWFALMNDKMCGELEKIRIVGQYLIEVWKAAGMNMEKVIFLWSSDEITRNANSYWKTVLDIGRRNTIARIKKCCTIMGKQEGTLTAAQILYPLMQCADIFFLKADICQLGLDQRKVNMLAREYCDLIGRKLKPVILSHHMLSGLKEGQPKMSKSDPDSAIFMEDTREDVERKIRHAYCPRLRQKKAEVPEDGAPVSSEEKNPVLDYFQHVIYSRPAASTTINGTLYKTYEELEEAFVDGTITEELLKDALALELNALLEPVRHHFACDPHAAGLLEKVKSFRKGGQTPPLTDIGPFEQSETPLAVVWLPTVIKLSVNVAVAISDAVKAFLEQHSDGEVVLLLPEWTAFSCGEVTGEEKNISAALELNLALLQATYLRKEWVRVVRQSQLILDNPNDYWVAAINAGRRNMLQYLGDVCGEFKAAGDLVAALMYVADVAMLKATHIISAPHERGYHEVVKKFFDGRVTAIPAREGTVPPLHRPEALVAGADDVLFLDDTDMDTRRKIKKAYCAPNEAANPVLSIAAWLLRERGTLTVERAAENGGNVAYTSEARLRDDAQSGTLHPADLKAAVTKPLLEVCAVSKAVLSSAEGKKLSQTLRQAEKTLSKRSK
The test is described as follows: Trypanosoma cruzi tyrosyl tRNA synthetase (TcYRS) _High Tyrosine SOP. Note: in the data most compounds retested in dose-response had high values. To be noted: 30 µM. The format is functional.

The target of test [10] is T4, Tyrosyl-tRNA synthetase, putative (Trypanosoma cruzi (strain CL Brener)). Briefly: Trypanosoma cruzi tyrosyl tRNA synthetase (TcYRS) SOP. The format is functional. The following applies: 30 µM.
Test [11] deals with Chromo domain-containing protein 1 (Saccharomyces cerevisiae (strain ATCC 204508 / S288c) (Baker's yeast)) (UniProt P32657). The test is described as follows: ScCHD-1 Enzyme Inhibition Assay. Note: in the data most compounds retested in dose-response had high values. The format is functional. The following applies: 30 µM.
Chain of Chromo domain-containing protein 1 (Saccharomyces cerevisiae (strain ATCC 204508 / S288c) (Baker's yeast)) (P32657 whole entry, the tested form may be a part): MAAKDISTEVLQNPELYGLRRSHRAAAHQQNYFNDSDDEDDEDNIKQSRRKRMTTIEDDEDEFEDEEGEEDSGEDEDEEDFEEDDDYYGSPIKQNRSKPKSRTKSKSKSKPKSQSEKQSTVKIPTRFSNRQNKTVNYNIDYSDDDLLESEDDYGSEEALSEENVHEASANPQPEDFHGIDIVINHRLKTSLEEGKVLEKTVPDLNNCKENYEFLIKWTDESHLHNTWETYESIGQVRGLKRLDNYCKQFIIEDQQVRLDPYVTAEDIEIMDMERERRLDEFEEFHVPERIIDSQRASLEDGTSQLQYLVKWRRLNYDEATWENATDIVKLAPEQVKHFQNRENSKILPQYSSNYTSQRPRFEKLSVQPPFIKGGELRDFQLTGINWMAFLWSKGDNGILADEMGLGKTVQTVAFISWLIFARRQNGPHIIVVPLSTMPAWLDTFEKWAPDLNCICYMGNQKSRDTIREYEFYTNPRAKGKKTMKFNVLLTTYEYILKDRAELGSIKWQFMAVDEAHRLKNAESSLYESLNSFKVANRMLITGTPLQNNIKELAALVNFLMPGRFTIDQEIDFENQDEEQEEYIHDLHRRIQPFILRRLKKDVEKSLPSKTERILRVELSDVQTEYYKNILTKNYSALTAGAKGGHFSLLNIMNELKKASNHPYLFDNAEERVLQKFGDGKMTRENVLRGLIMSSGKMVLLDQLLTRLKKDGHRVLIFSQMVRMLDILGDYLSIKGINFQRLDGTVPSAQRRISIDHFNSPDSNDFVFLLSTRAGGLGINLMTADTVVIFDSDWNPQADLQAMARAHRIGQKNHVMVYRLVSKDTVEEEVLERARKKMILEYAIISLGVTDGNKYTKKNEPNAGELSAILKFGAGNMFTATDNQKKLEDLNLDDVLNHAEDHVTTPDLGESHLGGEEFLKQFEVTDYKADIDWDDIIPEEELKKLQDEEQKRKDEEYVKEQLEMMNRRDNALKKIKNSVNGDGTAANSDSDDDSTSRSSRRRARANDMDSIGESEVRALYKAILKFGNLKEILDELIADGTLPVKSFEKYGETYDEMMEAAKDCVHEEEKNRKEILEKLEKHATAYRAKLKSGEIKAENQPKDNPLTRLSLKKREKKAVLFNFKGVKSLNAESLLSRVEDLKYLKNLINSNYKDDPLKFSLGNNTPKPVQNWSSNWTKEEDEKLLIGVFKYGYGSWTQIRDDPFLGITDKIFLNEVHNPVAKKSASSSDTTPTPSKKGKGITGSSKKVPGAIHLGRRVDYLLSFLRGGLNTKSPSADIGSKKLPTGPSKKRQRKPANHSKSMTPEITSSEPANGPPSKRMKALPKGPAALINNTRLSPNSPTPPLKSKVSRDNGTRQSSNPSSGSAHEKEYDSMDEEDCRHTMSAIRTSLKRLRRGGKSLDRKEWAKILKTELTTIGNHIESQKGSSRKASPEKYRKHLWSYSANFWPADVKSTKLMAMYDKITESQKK

For `CCc1nc2n(n1)CC(NCc1ccnc(-c3ccccc3)n1)CC2` (stereo not drawn), the Percent Effect in test [1] is -0.451%; in test [2], 0%; in [3], -2.11%; in test [4], 2.45%; in test [5] it was 6.26%; in [6], 3.6%. The Percent Effect in [7] is -4.32%; in [8], -20.9%; in test [9], 3.45%; in [10], 6.17%; in test [11], 0.195%.

As for `COc1ccccc1C1CNC(=O)c2nc(-c3ncc[nH]3)[nH]c2C1` (stereo not drawn), the Percent Effect in test [1] is -0.895%; in test [2] it was 16.2%; in test [3], -2.89%; in test [4] it was 12.1%; in test [5], 7.14%; in [6], 4.29%. For the same molecule, the Percent Effect in test [7] is 14.3%; in test [8] it was 20.7%; in test [9], 14.3%; in test [10], 29.3%; in [11], -3.23%.

With `O=C(CCc1nccs1)N1CCCC(N2CCNC2=O)C1` (stereo not drawn), the Percent Effect was -3.25% in test [1]; 11% in [2]; 5.41% in test [3]; -1.3% in test [4]; -2.35% in test [5]; 5% in [6]. Besides, the Percent Effect in test [7] is 8.16%; in test [8] it was 4.48%; in test [9], 4.3%; in test [10], 10%; in test [11] it was -4.2%.

Take `CSCCC1c2nc[nH]c2CCN1Cc1cc(Cl)ccc1O` (stereo not drawn): the Percent Effect in test [1] was -4.06%; in test [2], -2.67%; in [3], -4.48%; in test [4], 3.19%; in test [5], 2.63%; in test [6], 0.521%. Besides, the Percent Effect in test [7] was 18.3%; in test [8], 35.7%; in test [9] it was 12.6%; in [10], 23.5%; in [11] it was -0.295%.

With `COc1cccc(C(=O)N2CCCC(C(=O)CCc3ccccc3)C2)c1` (stereo not drawn), the Percent Effect in test [1] was -1.46%; in [2], 11%; in [3], 17.6%; in [4] it was 10.9%; in [5], 1.96%; in test [6], 4.54%. Besides, the Percent Effect in test [7] was 20.1%; in test [8], 23.4%; in test [9], 1.07%; in test [10] it was 7.5%; in test [11] it was -8.9%.

As for `CC(C)Nc1nc2c(cc1C(=O)NCC1CC1)CCNCC2`, the Percent Effect was -1.6% in test [1]; 10.7% in test [2]; 6.52% in [3]; 7.51% in test [4]; -2.9% in test [5]; -29.2% in [6]. In addition, the Percent Effect in test [7] is 8.55%; in test [8], -6.96%; in test [9] it was 7.29%; in test [10], 5%; in test [11], -10.3%.

As for `Cc1ccc(CN2CC3(CCN(C(=O)c4cscn4)C3)C2)s1`, the Percent Effect in test [1] was 1.32%; in test [2] it was 0%; in test [3], 1.31%; in [4] it was 11.8%; in test [5], -2.98%; in test [6] it was 3.19%. The Percent Effect is 9.85% in [7]; -1.49% in test [8]; 7.29% in test [9]; -1.24% in test [10]; -1.23% in [11].

Turning to `CC1=Nc2c(c(=O)[nH]n2C(C)C)C(c2ccccc2)S1` (stereo not drawn), the Percent Effect in test [1] was -5.22%; in test [2], 4%; in [3], 12.2%; in test [4] it was 5.15%; in test [5] it was -0.786%; in test [6] it was -3.7%. Moreover, the Percent Effect was 12% in test [7]; 32.4% in test [8]; 22.2% in [9]; 28.2% in test [10]; -3.79% in [11].
